# Bioassay records from PubChem.
# The list is not random: actives were taken first. Their share in the collection is about 17%.
# ATXN2 expr inh: reduces ATXN2 reporter expression in HEK-293 cells. 0.72% of 360,000 active. HEK-293 ATXN2-luciferase reporter, luminescence, 24 h. Potency, µM (highest dose often 57 µM), for inactives: at the highest dose activity change, negative = inhibition, hits mostly inhibitors. AID 1745845; further: on the % scale 0 is the no-effect control and ±100 the full control effect; nearly all actives have a fitted effect of over 55% in size
#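 ATXN2-luciferase reporter cells (luciferase flanked by upstream and downstream ATXN2 gene portions) were treated 24 h at 37 °C with compounds at up to 57 uM. SteadyGlo luminescence gave expression; GF-AFC fluorescence gave viability.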
# TGFb inhibitor: TGF-b pathway inhibition. HepG2 CAGA-GFP TGF-b/SMAD3 reporter, GFP fluorescence, 18 h; TGF-beta stimulated, 500 pg/mL final. Potency, µM (titrated, usually from 46.1 µM), inactives show at the top dose activity, negative = inhibition, hits mostly inhibitors. 1.2% of 410,000 active. AID 588855; further: on the % scale 0 is the no-effect control and ±100 the full control effect; nearly all actives have a fitted effect of over 65% in size
#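 Inhibition of TGF-beta-driven CAGA-GFP reporter expression in HEPG2 cells is measured by cellular GFP fluorescence after 18 h stimulation with 500 pg/mL recombinant TGF-beta in 1% FBS medium at 37 degrees C.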
# ATXN viability: reduces viability in counter-screen for ATXN expression inhibitors; Potency, µM (titrated, usually from 56.7 µM), most hits filed as cytotoxic; 0.49% of 400,000 active; AID 651635; S2 cells (HEK-293 line with an ATXN2-luciferase reporter) viability, CellTiter-Fluor protease fluorescence, 24 h; further: nearly all actives have a fitted effect of over 40% in size
# DT40 TDP1 CPT: DT40-hTDP1 cell growth loss with CPT. chicken DT40 Tdp1-/-;hTDP1 cells + 20 nM CPT, ATP luminescence, 48 h. Potency, µM (highest dose often 46.2 µM), inactives show at the top dose activity change, negative = growth inhibition, actives largely listed as inhibitors. 12% of 420,000 active. AID 686979; further: on the % scale 0 is the no-effect control and ±100 the full control effect; nearly all actives have a fitted effect of over 55% in size
#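 Chicken DT40 Tdp1-/- cells complemented with human TDP1, 400 cells/well, exposed to compounds plus 20 nM camptothecin for at least 48 h at 37 C; viability read as ATP content by CellTiter-Glo luminescence.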
# HepG2 tox: HepG2 cytotoxicity, counter-screen for TGF-b inhibitors | AID 588856 | HepG2 CAGA-GFP viability, ATP luminescence, 18 h | 0.76% of 410,000 active | Potency, µM (doses to about 46.1 µM), without a hit: at the highest dose activity change, negative = cytotoxicity, hits mostly cytotoxic
#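 HepG2 CAGA-GFP cells (1000/well, DMEM with 1% FBS) received compound, then TGF-beta at 500 pg/mL final, and were incubated 18 hours at 37 degrees C. Viability was read by CellTiter-Glo luminescence. Media-only wells were set as complete cell-killing and DMSO as no toxicity.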
# TDP1 cell noCPT: qHTS for Inhibitors of human tyrosyl-DNA phosphodiesterase 1 (TDP1): qHTS in cells in absence of CPT. 15% of 420,000 active. Potency, µM (top dose mostly 46.2 µM), for the others: at the highest dose activity change, negative = growth inhibition, usual class: inhibitors. DT40 Tdp1-/- hTDP1 cells, no CPT, ATP luminescence, 48 h; further: on the % scale 0 is the no-effect control and ±100 the full control effect; nearly all actives have a fitted effect of over 55% in size
#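 Readout: luminescence from CellTiter-Glo after 30 min in the dark at RT. Cells: DT40 Tdp1-/- with stable hTDP1, 400/well. Exposure: compounds alone, ≥48 hr, 37 °C.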
# Numbers without * were called inactive; i = inactive; ? = inconclusive; . = no result given; ! = not active in a repeat. The call rests on the fitted dose curve; in most records, active means well fitted curve in the direction sought with a large enough effect; inconclusive means small, poorly fitted or top-dose-only effect, or another doubt; inactive means no such curve, though single readings can be large; an effect the other way counts as inactive or inconclusive. Potency means the concentration at half of the fitted maximal effect.
SMILES,ATXN2 expr inh,TGFb inhibitor,ATXN viability,DT40 TDP1 CPT,HepG2 tox,TDP1 cell noCPT
Cc1ccc(S(=O)(=O)N[C@H](C(=O)N2CCC(C(=O)N[C@@H](CCC(N)=O)C(=O)O)CC2)C(C)C)cc1,-7%,-4%,i,-4%,0%,0%
Cc1cccc(CCn2c(=O)c3ccccc3n(Cc3cccc(F)c3)c2=O)c1,0%,-3%,i,18µM*,-16%,23µM*
O=C(C1CCN(S(=O)(=O)c2cccc3nonc23)CC1)N1CCN(c2ccc(F)cc2)CC1,-25%,?,i,21µM*,-19%,12µM*
COc1ccc(N(CC(=O)O)S(=O)(=O)c2cccnc2)cc1,-30%,-1%,i,-6%,3%,-19%
CCOc1ccccc1NC(=O)Cn1cc(C(=O)c2ccc(Cl)cc2)c(=O)c2ccc(C)nc21,13%,-13%,i,?,-3%,15µM*
O=C(CCn1ccc2cc(S(=O)(=O)N3CCCC3)ccc21)NCc1ccccc1Br,-11%,-6%,i,?,-3%,?
COc1ccc(OC)c(-c2nc(C(N)=O)c3[nH]c(=O)n(-c4ccc(F)cc4)c3n2)c1,-19%,8%,i,-18%,0%,-7%
O=C(NCc1ccccc1)C(c1ccccc1)N(Cc1ccc2c(c1)OCO2)C(=O)Cc1cccs1 (centres undefined),-37%,-12%,i,?,-7%,23µM*
COc1ccc(CNC(=O)c2cc3c(-c4ccc(Cl)cc4)nn(C)c3s2)cc1,.,-22%,.,?,-9%,?
O=[N+]([O-])c1ccc(Cl)c(S(=O)(=O)Nc2cccc(-c3ccc(N4CCCC4)nn3)c2)c1,10%,-2%,?,4%,-6%,-19%
COc1cccc(CC2(CO)CCCN(Cc3ccc(OC)c(C)c3OC)C2)c1 (centres undefined),-32%,?,i,18µM*,-47%,16µM*
CC(C)(C)c1cc[n+](C2=C([O-])c3ccccc3C(=O)/C2=N\S(=O)(=O)c2ccccc2)cc1,?,14µM*,?,?,i,23µM*
CC(C)c1cc(C(=O)N2CCN(C(c3ccccc3)c3ccccc3)CC2)no1,-11%,-4%,i,?,3%,?
Cc1ccc(C(=O)N2CCC(C)CC2)cc1S(=O)(=O)N1CCCCC1,4%,-7%,i,?,-19%,?
COc1ccc(Br)cc1CNC(=O)c1ccc2c(c1)nc1n2CCCCC1,.,38%,.,?,-15%,16µM*
COc1cc(NC(=O)COCc2cc(-c3ccc(F)cc3)on2)cc(OC)c1OC,0%,?,?,13µM*,-9%,9.2µM*
C[C@H]1COC(=O)[C@H](CC(=O)OC(C)(C)C)C/C=C\C[C@@H](CC(=O)N[C@@H](CO)Cc2ccccc2)C(=O)N1,7%,-15%,i,?,0%,?
Cc1ccc(S(=O)(=O)N(C)c2ccc(OC(=O)c3ccc(=O)[nH]c3)cc2)cc1,.,6%,i,?,4%,?
COc1ccc(OC)c(CN2CCN(C(=O)c3ccc(NS(=O)(=O)c4cccc([N+](=O)[O-])c4)cc3)CC2)c1,2%,-6%,i,-22%,-21%,-16%
Cc1ccccc1S(=O)(=O)Cc1ccc(C(=O)N2CC(C)CC(C)C2)o1 (centres undefined),0%,-5%,i,?,0%,?
c1ccc2sc(Sc3ncnc4sccc34)nc2c1,7%,?,i,5.8µM*,-55%,2.9µM*
Cc1oc(-c2cccc(Cl)c2)nc1CN1CCC(C(=O)NCCCN2CC(C)CC(C)C2)CC1 (centres undefined),.,13%,?,?,-3%,21µM*
Cc1ccc(N=Nc2ccc(O)c3ncccc23)cc1,13µM*,?,?,13µM*,8%,13µM*
O=c1cnn(Cc2ccc(Cl)c(Cl)c2)c2ccccc12,?,?,i,21µM*,-19%,15µM*
Cc1ccc(Cn2nc(C)c(NC(=O)C3(C)CC3(Br)Br)c2C)cc1 (centres undefined),?,2%,?,-23%,-17%,-26%
SMILES,ATXN2 expr inh,TGFb inhibitor,ATXN viability,DT40 TDP1 CPT,HepG2 tox,TDP1 cell noCPT
COc1cc(OC)cc(C2=Cc3ccccc3C(CC(=O)c3ccco3)N2c2ccc(-c3ccc(C(N)=O)cc3)cc2)c1 (centres undefined),-10%,.,i,?,.,?
O=C(c1cccc(F)c1)N1CCC2(CCCN(c3ccccc3)C2)CC1,.,.,.,-1%,.,?
Cc1occc1C(=O)Nc1cccc(-c2nc(CNC(=O)c3cc(-c4ccccc4)n[nH]3)c(C)o2)c1,.,.,i,?,.,?
Cc1cc2c(cc1C)C(c1ccccc1F)CC(=O)N2 (centres undefined),-11%,-21%,i,?,-7%,?
Fc1ccc(-n2nnc(-c3ccnc4ccccc34)n2)cc1,66%,14%,i,-26%,-29%,-14%
C=CCN1C(=O)/C(=C/C=C2/N(CC)c3ccc(S(=O)(=O)N(C)C)cc3N2CC)SC1=S,.,73%,0.89µM*,?,-12%,?
COc1cc(OC)cc(-c2noc([C@@H]3O[C@H](CO)[C@@H](O)[C@H]3O)n2)c1,16%,-7%,i,?,2%,?
CCS(=O)(=O)N1CCC(C(=O)Oc2ccccc2Br)CC1,2%,-12%,i,2%,4%,8%
COc1ccc(-c2nc3ccc(Br)cn3c2CC(C)(C)C)cc1OC,-3%,-1%,i,?,-5%,?
CC1CC(C)CN(S(=O)(=O)c2ccc(C(=O)NCCCn3ccnc3)cc2)C1 (centres undefined),?,10%,i,29µM*,8%,?
CCCOC(=O)c1c(-c2ccccc2)c(-c2ccccc2)nn(C)c1=O,.,-72%,.,21µM*,-29%,15µM*
Cc1ccccc1Nc1c(-c2cccc(Cl)c2)nc2ncccn12,-11%,-10%,i,?,-10%,?
Nc1ccc(/C=C/c2nc3ccccc3s2)cc1,.,0%,.,11µM*,-13%,13µM*
COc1ccc2oc(C(=O)NCc3ccccc3CN3CCCC3)c(C)c2c1,.,-2%,i,21µM*,-18%,?
Cc1ccccc1Cc1c(C)nc2c(C(=O)NCc3ccco3)cnn2c1C,-17%,?,i,14µM*,-8%,?
CC1CCc2c(sc(NC(=O)CCc3nc4ccccc4c(=O)[nH]3)c2C#N)C1 (centres undefined),.,10%,?,16µM*,-1%,18µM*
Cc1ccc(Cl)cc1N1CCN(C(=O)Cn2ccc3ccccc3c2=O)CC1,-21%,-25%,i,16µM*,-14%,21µM*
